# Screens deposited in PubChem BioAssay by several laboratories.
# eLon inh: inhibits E. coli Lon protease; inhibition, % at 7.94 µM; hit rate 0.42% among 360,000; AID 602123; P0A9M0; purified E. coli Lon protease, fluorescence polarization; in the data active means inhibition above about 13%, passing the limit was not always enough
# MEX-5 binding: C. elegans MEX-5 TCR-2 RNA binding activity. Q9XUB2. MEX-5/FITC-TCR2 RNA binding, fluorescence polarization; stronger effect = lower value. activity score (negative = inhibition of binding), % at 10 µM. hit rate 0.38% among 300,000. AID 1832;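 active means inhibition past about -25% in most replicates, and total fluorescence under double the plate's negative control median, limit read from the data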
# Bcl-xL primary: blocks human Bcl-xL binding to Bim BH3 peptide; hit rate 0.7% among 320,000; GST-Bcl-xL / FITC-Bim BH3 peptide fluorescence polarization; AID 2129; Q07817; inhibition, % at 10.9 µM;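 active means inhibition above the mean of all tested compounds plus 3 SD, cutoff set per campaign, cut at about 30% in these data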;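 further: inhibitors lower millipolarization by displacing the labeled peptide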
# EBV gp42 inh: EBV gp42 inhibition. Q1HVG2. Fluorescence polarization binding assay, mP read-out. inhibition, % (tested at 21.74 µM). hit rate 0.42% among 220,000; in the data active means inhibition above about 50%
# Target sequence (Q1HVG2 whole entry, looked up): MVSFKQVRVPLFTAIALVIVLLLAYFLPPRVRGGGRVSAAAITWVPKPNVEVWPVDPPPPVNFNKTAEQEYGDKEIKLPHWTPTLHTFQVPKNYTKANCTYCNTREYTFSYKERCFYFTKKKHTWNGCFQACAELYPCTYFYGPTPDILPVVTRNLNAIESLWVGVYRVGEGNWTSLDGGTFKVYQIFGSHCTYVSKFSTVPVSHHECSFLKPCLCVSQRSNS
# MCL1 BIM primary: disrupts human MCL1 binding to BIM-BH3 peptide. Q07820. AID 2057. hit rate 0.68% among 320,000. inhibition, % at 10.9 µM. GST-MCL1 / FITC-Bim-BH3 fluorescence polarization;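 active means inhibition above the mean inhibition of all tested compounds plus 3 SD, set per campaign, cut at about 40% in these data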;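 further: higher means more loss of mP so more displacement of Bim peptide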
# Target sequence (Q07820 whole entry, looked up): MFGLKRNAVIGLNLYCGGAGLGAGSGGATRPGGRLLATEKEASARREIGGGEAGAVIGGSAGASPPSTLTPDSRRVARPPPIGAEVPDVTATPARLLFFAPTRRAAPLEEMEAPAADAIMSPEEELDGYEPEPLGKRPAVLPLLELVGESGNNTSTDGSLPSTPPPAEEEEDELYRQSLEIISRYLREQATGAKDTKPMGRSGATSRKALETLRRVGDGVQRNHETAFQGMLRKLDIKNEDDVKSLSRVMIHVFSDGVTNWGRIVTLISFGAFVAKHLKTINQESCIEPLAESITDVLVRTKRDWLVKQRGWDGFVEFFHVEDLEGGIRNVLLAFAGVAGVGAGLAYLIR
# GLD-1 RNA inh: GLD-1-TGE RNA interaction inhibition (C. elegans) | AID 2280 | inhibition, % at 5.96 µM | hit rate 0.44% among 320,000 | Q17339 | purified GLD-1 + fluorescein TGE RNA, fluorescence polarization;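 active means percent inhibition above a per-plate cutoff, the plate mean of test compounds plus 3 SD, cut at about 30% in these data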
# GLD-1 TGE cf: confirmation of C. elegans GLD-1 TGE RNA binding inhibitors | hit rate 10% among 550 | inhibition, % at 5.96 µM | AID 2459 | GLD-1/FL-TGE RNA fluorescence polarization, biochemical | shares compounds with GLD-1 RNA inh;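 active means average inhibition across triplicates above the hit cutoff set in the primary screen, cut at about 32% in these data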
# Hits are given with their value; n = inactive; x = no result shown. A selection: hits, their analogues and other compounds. The true share with any hit is near 1.5%.
SMILES,eLon inh,MEX-5 binding,Bcl-xL primary,EBV gp42 inh,MCL1 BIM primary,GLD-1 RNA inh,GLD-1 TGE cf
CC1CCC(C(C)C)C(OC(=O)C2=C3c4ccccc4S(=O)(=O)N3CC2)C1 (centres undefined),n,n,n,n,n,48.9,n
CC(=O)c1c(C(C)=O)c(C)n(-c2ccc(C(=O)O)cc2)c1C,n,n,n,n,n,n,x
O=C(c1cccc(S(=O)(=O)NCc2ccccc2)c1)N1CCN(c2ccccc2Cl)CC1,n,x,x,x,x,x,x
COc1ccc(CCNC(=O)COc2ccc(S(=O)(=O)NC3CCCCC3)cc2Cl)cc1,n,n,n,n,n,n,x
COc1ccc(N(C)C(=O)c2cc3c(s2)-c2ccccc2OC3)c(OC)c1,n,n,n,x,n,n,x
Cc1ccc(C(O)c2ncc(-c3cccc(C(F)(F)F)c3)[nH]2)cc1F (centres undefined),n,x,x,x,x,x,x
CC1(C)CC(=O)C2=C(C1)Nc1cc(Cl)ccc1S2,n,n,33.9,n,n,35.1,n
CCOC(=O)C1CCCN(C(=O)CC(c2ccccc2)c2ccccc2)C1 (centres undefined),n,n,n,n,n,n,x
CCCCn1c(N)c(Br)c(=O)[nH]c1=O,n,n,n,n,n,n,x
Cc1ccc2c(c1)c1c3n2CCN(C(=O)CN2CCN(C)CC2)C3CCC1 (centres undefined),n,n,n,n,n,n,x
CN1CC2=Cc3ccccc3OC23Oc2ccccc2C=C3C1,n,n,n,n,n,33.5,38.5
CCOC(=O)C1=C(O)/C(=C\c2cc(C)n(-c3ccc(F)cc3)c2C)N=C1C,n,n,n,n,n,n,x
C/C(Cc1ccccc1)=N\NC(=O)CNC(=O)c1ccc(Cl)cc1,n,n,n,n,n,62.2,n
CCCn1c(SCC(=O)N(CC)CC)nnc1-c1ccncc1,n,n,n,n,n,n,x
N#Cc1c(NCCCO)nc(NCc2ccccc2)c2c1CCN(Cc1ccccc1)C2,n,n,31.2,n,n,32.5,n
COC(=O)C(N)Cc1ccc(O)c(O)c1 (centres undefined),n,n,n,n,n,70.5,n
Cc1cc2ccccc2n1CCNC(=O)c1ccc(Br)o1,n,n,34.2,n,48.0,36.4,n
COc1ccc(C(NC(C)=O)c2cc(Cl)c3cccnc3c2O)cc1 (centres undefined),n,n,n,x,n,n,x
Fc1ccc(Br)cc1C1C=C(c2cccnc2)Nc2ncnn21 (centres undefined),n,n,36.8,n,n,34.1,n
Cc1ccccc1N=C(c1ccccc1)C1C(=O)c2ccccc2C1=O,n,x,x,x,x,x,x
CCCCc1nc2cc(C(=O)N3CCCC3)ccc2o1,n,n,n,x,n,n,x
CC(=O)Oc1ccc(C2OC(=O)c3ccccc3N2C(C)=O)cc1 (centres undefined),n,n,n,n,n,n,x
COc1cc(-c2cc(-c3ccc(O)cc3)nc(N)c2C#N)ccc1O,n,n,n,n,n,n,x
O=C1CN(S(=O)(=O)c2ccccc2Cl)CCN1,n,x,x,x,x,x,x
CCOC(=O)C1=C2NC(=O)c3ccccc3N2C(=O)C1,n,-31.2,47.6,n,43.4,52.4,n
SMILES,eLon inh,MEX-5 binding,Bcl-xL primary,EBV gp42 inh,MCL1 BIM primary,GLD-1 RNA inh,GLD-1 TGE cf
O=c1c2cc(Br)cc(Br)c2oc2nc3n(c(=O)c12)CCCS3,x,n,n,n,n,n,x
CC(=O)N1CSCC1C(=O)NNS(=O)(=O)c1ccccc1 (centres undefined),n,n,n,n,n,n,x
Cc1cc2cc(CCNC(=O)c3ccc(C)c([N+](=O)[O-])c3)c(=O)[nH]c2cc1C,n,n,n,n,n,n,x
COc1ccc(OC)c(-c2cc(C(=O)Nc3ccccc3C(N)=O)c3ccccc3n2)c1,n,n,n,x,n,33.5,n
CCCCNCc1cc2ccccc2o1,n,n,n,n,n,n,x
COc1ccc(CN2CCN(Cc3c[nH]c4ccccc34)CC2CCO)c(F)c1 (centres undefined),n,n,n,x,n,n,x
COc1cc(CNC2CCCC2)cc(Cl)c1OCc1ccc(F)cc1,n,n,n,n,n,51.9,n
COc1nnc(-c2ccc(C)c(S(=O)(=O)NCCO)c2)c2ccccc12,n,n,39.3,n,n,49.0,n
COc1ccc(NC(=O)C(c2ccc(Cl)cc2)C(C)C)cn1 (centres undefined),n,n,35.7,x,n,36.4,n
CCOC(=O)Cc1csc(/N=C/c2c(O)n(-c3ccc(C)cc3C)c(=O)c3ccccc23)n1,n,n,n,n,n,38.0,n
COc1ccc(OC)c(C(=O)N(C)C2CCCN(Cc3ccccc3F)C2)c1 (centres undefined),n,n,n,x,n,39.2,n
Cc1ccc(C2C=C(c3ccccc3)Nc3ncnn32)cc1 (centres undefined),n,n,n,x,n,32.6,n
CCc1ccc(C2C(C#N)=C(N)C(C#N)(C#N)C3=CCC(C(C)(C)C)CC32)cc1 (centres undefined),25.9,n,41.3,n,n,41.3,n
CCn1c(CSc2nnc(-c3cccnc3)n2-c2ccccc2C)nc2cc(C(=O)O)ccc21,x,x,30.3,n,n,45.9,n
CC(C)C1=C2OC(N)=C(C#N)C(C#N)=C2C(C)CC1 (centres undefined),n,n,35.0,x,n,38.6,n
COc1cc(/C=N\Nc2cc(=O)n(C)c(=O)n2C)ccc1O,n,n,n,n,n,39.2,n
Cc1cc(NC(=O)/C=C/c2ccccc2Cl)n(-c2nc3ccccc3[nH]2)n1,n,n,n,n,n,33.8,n
COc1ccccc1Oc1c(C)oc2c(CN3CCN(CCO)CC3)c(O)ccc2c1=O,x,n,94.5,n,112.5,61.4,n
CC1(C)CC(OC(=O)c2ccco2)CC(C)(C)N1O,n,n,42.8,n,n,35.1,n
CC(O)(CC(=O)O)CC(=O)O,x,n,n,x,n,n,x
Cc1cc2c(c(=O)o1)C(c1ccc([N+](=O)[O-])o1)C(C#N)=C(N)O2 (centres undefined),n,n,46.0,n,47.3,36.4,n
Cc1ccc(/C=N\NC(=O)C2CC(=O)N(c3ccccc3)C2)o1 (centres undefined),n,n,n,n,n,n,x
CCCN(C(=O)c1cc(S(=O)(=O)N(C)c2ccccc2OC)ccc1C)C1CCS(=O)(=O)C1 (centres undefined),n,x,x,x,x,x,x
COc1ccc(C2CC(=O)CCN2S(=O)(=O)c2ccc(C)cc2)cc1 (centres undefined),n,x,x,x,x,x,x
COc1ccc(C(=O)O)cc1S(=O)(=O)NCCN(C)C,n,n,n,n,n,n,x
CCN1C(=O)[C@H]2[C@H]3CN=C(SCc4ccc(C(=O)OC)cc4)N3[C@@](C)(C(=O)OC)[C@H]2C1=O,n,x,x,x,x,x,x
N#CCCn1cc(C=O)c(-c2cccs2)n1,n,n,n,n,n,69.3,n
O=C(O)Cn1c2c(c3ccccc31)CCCC2,n,n,39.4,n,47.7,33.1,n
